Reference: the supplement of paper PMC10849652
Targets with a hit are over-represented here; the source holds about 7,900 in all. About 0.6% of all pairs of compound and target were hits.

How the values were obtained:
Test in all cases: log2 fold change, soluble protein after heating vs DMSO (PISA); higher = thermal stabilisation; K562 cells, 10 uM, 30 min; active = over 0.2 and 3.5 SD of the protein, either way, in both replicates (recomputed)
[1] = compound: Cc1ccc(NC(=O)c2ccc(CN3CC[C@H](N(C)C)C3)c(C(F)(F)F)c2)cc1Nc1nccc(-c2cncnc2)n1 [bafetinib]
Method in brief: (§1)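 Values are thermal stability changes relative to control samples and are taken from duplicates. They are stated as log2 fold changes. Before quantification by TMTpro 16plex LC-MS/MS with equalised channel sums, K562 cells at 2×10^6 cells/mL were treated with 10 μM compound for 30 min, heated in aliquots for 3 min across 48°C-58°C, pooled, extracted in PBS with 0.5% NP-40 at 4°C, and centrifuged at 21,000xg for 90 min to give the soluble supernatant.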

[2] = compound: Cc1cccc(CC(=O)N2CCc3c2ccc(-c2cn(C)c4ncnc(N)c24)c3F)n1
Method in brief: as §1

[3] = compound: Cc1cn(-c2cc(NC(=O)c3ccc(C)c(Nc4nccc(-c5cccnc5)n4)c3)cc(C(F)(F)F)c2)cn1 [nilotinib]
Method in brief: as §1

[4] = compound: Cc1nc(Nc2n[nH]c3c2CN(C(=O)N[C@H](CN(C)C)c2ccccc2)C3(C)C)c2sccc2n1
Method in brief: as §1

[5] = compound: Cc1nc(Nc2ncc(C(=O)Nc3c(C)cccc3Cl)s2)cc(N2CCN(CCO)CC2)n1 [dasatinib]
Method in brief: as §1

[6] = compound: Cc1ncc(-c2ccnc(Nc3ccc(S(C)(=O)=O)cc3)n2)n1C(C)C
Method in brief: as §1

[7] = compound: Cn1cc(-c2ccc3c(c2)CCN3C(=O)Cc2cccc(C(F)(F)F)c2)c2c(N)ncnc21
Method in brief: as §1

[8] = compound: Cn1cc(-c2ccc3nnc(C(F)(F)c4ccc5ncccc5c4)n3n2)cn1
Method in brief: as §1

[9] = compound: Cn1cncc1[C@@](N)(c1ccc(Cl)cc1)c1ccc2c(c1)c(-c1cccc(Cl)c1)cc(=O)n2C [tipifarnib]
Method in brief: as §1

[10] = compound: FC(F)(F)c1ccc(/C=C/c2nc(COc3ccc(CCCCn4ccnn4)cc3)co2)cc1 [mubritinib]
Method in brief: as §1

[11] = compound: NC(=O)Nc1cc(-c2cccc(F)c2)sc1C(=O)N[C@H]1CCCNC1
Method in brief: as §1

[12] = compound: NC(=O)c1cnc(N[C@@H]2CCCC[C@@H]2N)nc1Nc1cccc(-n2nccn2)c1
Method in brief: as §1

[13] = compound: NC1(c2ccc(-c3nc4ccn5c(=O)[nH]nc5c4cc3-c3ccccc3)cc2)CCC1
Method in brief: as §1

[14] = compound: NCC(=O)Nc1ccc(-n2nc(C(F)(F)F)cc2-c2ccc3c(ccc4ccccc43)c2)cc1
Method in brief: as §1

[15] = compound: Nc1ccccc1NC(=O)c1ccc(CNC(=O)OCc2cccnc2)cc1 [entinostat]
Method in brief: as §1

[16] = compound: O=C(CCCCCCC(=O)Nc1ccccc1)NO [vorinostat]
Method in brief: as §1

[17] = compound: O=C(CCCCCCNC(=O)c1cnc(N(c2ccccc2)c2ccccc2Cl)nc1)NO [citarinostat]
Method in brief: as §1

[18] = compound: O=C(O)c1ccc2c(c1)nc(Nc1cccc(Cl)c1)c1ccncc12 [silmitasertib]
Method in brief: as §1

[19] = compound: O=C1NC(=O)C(c2cnc3ccccn23)=C1c1cn2c3c(cc(F)cc13)CN(C(=O)N1CCCCC1)CC2
Method in brief: as §1

[20] = compound: c1cc(OCCN2CCCCC2)cc(-c2n[nH]c3ccc(-c4nnc[nH]4)cc23)c1
Method in brief: as §1

Measured: log2 fold change

EPHX2 (UniProt P34913)
inactive: [1] 0.131 | [2] -0.097 | [3] 0.152 | [4] -0.029 | [5] -0.041 | [6] 0.073 | [7] 0.051 | [8] 0.016 | [9] 0.065 | [10] 0.11 | [11] -0.148 | [12] -0.05 | [13] -0.016 | [14] -0.015 | [15] 0.045 | [16] 0.113 | [17] 0.025 | [18] 0.003 | [19] -0.025 | [20] -0.037

CUEDC2 (UniProt Q9H467)
inactive: [1] -0.072 | [2] 0.003 | [3] -0.006 | [4] -0.045 | [5] 0.049 | [6] -0.055 | [7] 0.02 | [8] -0.009 | [9] 0.028 | [10] 0.042 | [11] 0 | [12] -0.105 | [13] -0.043 | [14] -0.056 | [15] -0.009 | [16] -0.039 | [17] 0.096 | [18] 0.008 | [19] -0.055 | [20] 0.002

EDC4 (UniProt Q6P2E9)
Sequence of UniProt Q6P2E9 (Q6P2E9 whole entry, looked up): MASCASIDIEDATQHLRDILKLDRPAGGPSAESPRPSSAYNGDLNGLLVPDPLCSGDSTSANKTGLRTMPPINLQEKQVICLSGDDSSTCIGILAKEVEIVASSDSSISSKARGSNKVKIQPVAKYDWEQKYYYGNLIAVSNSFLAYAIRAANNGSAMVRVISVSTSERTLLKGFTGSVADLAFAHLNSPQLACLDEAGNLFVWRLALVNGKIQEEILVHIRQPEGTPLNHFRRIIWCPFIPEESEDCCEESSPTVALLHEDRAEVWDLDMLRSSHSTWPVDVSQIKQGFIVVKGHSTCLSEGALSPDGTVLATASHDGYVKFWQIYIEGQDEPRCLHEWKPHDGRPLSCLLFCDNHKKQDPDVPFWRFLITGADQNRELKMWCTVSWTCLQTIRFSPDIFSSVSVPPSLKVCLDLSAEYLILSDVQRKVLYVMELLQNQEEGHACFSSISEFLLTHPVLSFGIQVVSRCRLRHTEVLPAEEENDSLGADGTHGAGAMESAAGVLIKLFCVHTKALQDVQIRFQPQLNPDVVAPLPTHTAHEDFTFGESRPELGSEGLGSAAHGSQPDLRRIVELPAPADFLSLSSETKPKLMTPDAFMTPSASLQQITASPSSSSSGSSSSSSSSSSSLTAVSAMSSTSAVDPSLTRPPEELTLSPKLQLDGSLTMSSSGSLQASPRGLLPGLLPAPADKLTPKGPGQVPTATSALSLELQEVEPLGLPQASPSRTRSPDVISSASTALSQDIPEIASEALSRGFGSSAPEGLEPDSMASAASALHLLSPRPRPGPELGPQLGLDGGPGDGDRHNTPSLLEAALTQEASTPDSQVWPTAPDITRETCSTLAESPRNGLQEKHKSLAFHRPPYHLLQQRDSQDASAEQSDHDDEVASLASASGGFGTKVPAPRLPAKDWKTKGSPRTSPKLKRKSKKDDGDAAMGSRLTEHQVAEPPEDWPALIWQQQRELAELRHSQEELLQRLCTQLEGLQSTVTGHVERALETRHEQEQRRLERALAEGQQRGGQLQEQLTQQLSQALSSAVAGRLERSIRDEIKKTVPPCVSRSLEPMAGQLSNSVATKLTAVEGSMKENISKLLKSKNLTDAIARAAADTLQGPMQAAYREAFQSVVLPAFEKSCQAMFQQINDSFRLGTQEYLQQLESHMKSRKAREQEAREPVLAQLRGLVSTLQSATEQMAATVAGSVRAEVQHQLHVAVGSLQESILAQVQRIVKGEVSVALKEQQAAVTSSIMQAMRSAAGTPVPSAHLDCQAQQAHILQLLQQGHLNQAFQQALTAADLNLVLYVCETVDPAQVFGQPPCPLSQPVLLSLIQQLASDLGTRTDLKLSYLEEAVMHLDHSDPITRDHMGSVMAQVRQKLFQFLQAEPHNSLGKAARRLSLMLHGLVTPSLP
active: [20] -0.253
inactive: [1] 0.006 | [2] 0 | [3] 0.013 | [4] -0.077 | [5] -0.018 | [6] -0.119 | [7] -0.046 | [8] -0.031 | [9] -0.038 | [10] -0.019 | [11] -0.06 | [12] -0.024 | [13] -0.026 | [14] -0.082 | [15] 0.026 | [16] -0.023 | [17] 0.035 | [18] -0.05 | [19] -0.066

FAM3A (UniProt P98173)
Sequence of UniProt P98173 (P98173 whole entry, looked up): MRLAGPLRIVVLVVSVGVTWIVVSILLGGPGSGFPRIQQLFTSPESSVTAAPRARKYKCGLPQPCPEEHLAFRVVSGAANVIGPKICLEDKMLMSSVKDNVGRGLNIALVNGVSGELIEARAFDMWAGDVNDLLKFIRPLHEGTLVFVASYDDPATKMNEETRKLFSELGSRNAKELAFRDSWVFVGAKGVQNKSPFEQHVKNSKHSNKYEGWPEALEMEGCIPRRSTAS
active: [13] -0.21
inactive: [1] -0.027 | [2] 0.023 | [3] 0.007 | [4] -0.044 | [5] 0.036 | [6] -0.001 | [7] 0.031 | [8] -0.03 | [9] 0.042 | [10] 0 | [11] 0.022 | [12] -0.028 | [14] 0.006 | [15] -0.097 | [16] -0.01 | [17] 0 | [18] -0.015 | [19] 0.034 | [20] -0.028

DHX16 (UniProt O60231)
Sequence of UniProt O60231 (O60231 whole entry, looked up): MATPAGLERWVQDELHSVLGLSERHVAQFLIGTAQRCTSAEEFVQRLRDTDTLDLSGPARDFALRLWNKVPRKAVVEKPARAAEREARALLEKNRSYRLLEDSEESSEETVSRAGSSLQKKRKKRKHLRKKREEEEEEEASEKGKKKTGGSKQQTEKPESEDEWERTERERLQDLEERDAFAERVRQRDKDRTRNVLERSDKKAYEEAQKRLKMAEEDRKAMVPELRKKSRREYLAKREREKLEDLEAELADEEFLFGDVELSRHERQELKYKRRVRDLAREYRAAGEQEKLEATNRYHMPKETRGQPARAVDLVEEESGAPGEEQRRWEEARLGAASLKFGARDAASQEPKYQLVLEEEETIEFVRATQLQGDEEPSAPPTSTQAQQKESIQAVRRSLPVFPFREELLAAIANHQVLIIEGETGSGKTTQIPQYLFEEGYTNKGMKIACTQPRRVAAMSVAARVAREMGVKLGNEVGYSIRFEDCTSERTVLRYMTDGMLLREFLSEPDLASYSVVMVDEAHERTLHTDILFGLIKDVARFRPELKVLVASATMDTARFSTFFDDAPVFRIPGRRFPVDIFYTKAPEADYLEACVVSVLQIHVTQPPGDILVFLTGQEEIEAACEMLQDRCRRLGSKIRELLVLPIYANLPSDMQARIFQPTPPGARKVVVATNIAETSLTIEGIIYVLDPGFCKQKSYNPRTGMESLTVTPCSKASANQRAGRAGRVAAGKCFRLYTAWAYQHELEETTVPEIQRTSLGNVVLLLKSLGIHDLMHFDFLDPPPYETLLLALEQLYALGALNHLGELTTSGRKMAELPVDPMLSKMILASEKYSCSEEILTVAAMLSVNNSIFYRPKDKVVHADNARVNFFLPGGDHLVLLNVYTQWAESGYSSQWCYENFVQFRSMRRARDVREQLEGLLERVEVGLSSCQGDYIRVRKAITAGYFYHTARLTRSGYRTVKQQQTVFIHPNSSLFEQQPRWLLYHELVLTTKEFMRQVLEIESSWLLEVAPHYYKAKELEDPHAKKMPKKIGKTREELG
inactive: [1] 0.001 | [2] 0.044 | [3] -0.031 | [4] 0.019 | [5] -0.095 | [6] -0.006 | [7] 0.059 | [8] 0.002 | [9] -0.04 | [10] 0.147 | [11] 0.005 | [12] 0.018 | [13] -0.021 | [14] -0.044 | [15] 0.013 | [16] 0.001 | [17] 0.049 | [18] -0.142 | [19] -0.012 | [20] -0.041

DYNC1LI2 (UniProt O43237)
inactive: [1] -0.041 | [2] -0.004 | [3] 0.109 | [4] 0.015 | [5] -0.068 | [6] 0.125 | [7] -0.184 | [8] 0.052 | [9] -0.01 | [10] 0.024 | [11] 0.093 | [12] -0.021 | [13] 0.206 | [14] -0.075 | [15] -0.026 | [16] 0.075 | [17] -0.101 | [18] 0.214 | [19] 0.158 | [20] -0.108

DNM2 (UniProt P50570)
inactive: [1] -0.035 | [2] 0 | [3] -0.054 | [4] -0.003 | [5] -0.099 | [6] 0 | [7] 0.075 | [8] 0.007 | [9] -0.071 | [10] 0.017 | [11] -0.019 | [12] -0.037 | [13] -0.153 | [14] -0.023 | [15] 0.005 | [16] 0.03 | [17] 0.051 | [18] -0.054 | [19] 0.008 | [20] -0.014

ELOVL1 (UniProt Q9BW60)
inactive: [1] -0.245 | [2] 0.12 | [3] -0.126 | [4] 0.024 | [5] -0.041 | [6] -0.011 | [7] 0.139 | [8] -0.097 | [9] -0.093 | [10] 0.011 | [11] 0.017 | [12] -0.191 | [13] -0.087 | [14] -0.055 | [15] 0.05 | [16] 0.321 | [17] -0.006 | [18] -0.046 | [19] 0.002 | [20] 0.035

ELOVL5 isoform 2 (UniProt Q9NYP7)
inactive: [1] -0.166 | [2] 0.124 | [3] -0.182 | [4] 0.021 | [5] -0.147 | [6] -0.054 | [7] 0.063 | [8] 0.011 | [9] -0.204 | [10] 0.068 | [11] -0.07 | [12] 0.001 | [13] -0.194 | [14] -0.065 | [15] 0.056 | [16] 0.062 | [17] 0 | [18] 0.098 | [19] 0.035 | [20] -0.158

CYBA (UniProt P13498)
Sequence of UniProt P13498 (P13498 whole entry, looked up): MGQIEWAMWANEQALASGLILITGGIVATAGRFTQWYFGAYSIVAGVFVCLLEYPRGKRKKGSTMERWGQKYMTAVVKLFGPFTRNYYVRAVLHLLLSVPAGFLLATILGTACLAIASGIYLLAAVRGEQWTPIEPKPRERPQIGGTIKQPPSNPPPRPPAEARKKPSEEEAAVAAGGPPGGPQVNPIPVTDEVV
inactive: [2] -0.06 | [3] 0.01 | [4] 0.034 | [5] -0.077 | [6] 0.026 | [7] 0.002 | [8] 0.004 | [9] 0 | [10] 0.006 | [11] -0.028 | [12] -0.141 | [13] -0.044 | [14] -0.13 | [15] -0.004 | [16] 0.018 | [17] -0.01 | [18] 0 | [19] -0.01 | [20] -0.041
active: [1] -0.24

DIP2A (UniProt Q14689)
inactive: [1] -0.005 | [2] -0.019 | [3] 0.005 | [4] -0.07 | [5] -0.04 | [6] 0.01 | [7] 0.043 | [8] -0.053 | [9] 0.02 | [10] 0.002 | [11] -0.056 | [12] 0.007 | [13] -0.356 | [14] 0.017 | [15] 0.002 | [16] 0.031 | [17] 0.043 | [18] 0.1 | [19] -0.016 | [20] 0.004

EXOC4 (UniProt Q96A65)
inactive: [1] 0.012 | [2] 0.11 | [3] -0.068 | [4] -0.155 | [5] -0.15 | [6] -0.031 | [7] -0.026 | [8] 0.013 | [9] -0.088 | [10] 0.078 | [11] 0.081 | [12] -0.216 | [13] -0.205 | [14] -0.051 | [15] 0.078 | [16] 0.174 | [17] 0.16 | [18] 0.091 | [19] 0.044 | [20] -0.094

DBR1 (UniProt Q9UK59)
Sequence of UniProt Q9UK59 (Q9UK59 whole entry, looked up): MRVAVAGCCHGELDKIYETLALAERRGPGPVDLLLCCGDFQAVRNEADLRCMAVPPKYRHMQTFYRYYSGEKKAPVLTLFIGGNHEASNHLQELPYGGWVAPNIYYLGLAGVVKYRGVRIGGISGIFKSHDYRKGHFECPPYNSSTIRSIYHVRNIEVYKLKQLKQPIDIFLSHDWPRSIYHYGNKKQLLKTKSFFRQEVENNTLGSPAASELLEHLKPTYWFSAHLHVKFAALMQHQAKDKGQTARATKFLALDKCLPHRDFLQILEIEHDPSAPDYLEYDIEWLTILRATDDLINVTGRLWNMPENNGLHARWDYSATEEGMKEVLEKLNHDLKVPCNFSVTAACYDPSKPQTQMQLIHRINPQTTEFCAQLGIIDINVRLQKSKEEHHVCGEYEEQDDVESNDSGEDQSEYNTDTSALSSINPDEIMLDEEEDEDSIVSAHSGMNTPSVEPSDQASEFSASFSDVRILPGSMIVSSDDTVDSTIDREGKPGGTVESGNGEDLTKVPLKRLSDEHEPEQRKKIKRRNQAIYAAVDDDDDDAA
inactive: [1] -0.001 | [2] 0.02 | [3] -0.023 | [4] 0.05 | [5] 0.06 | [6] -0.009 | [7] 0.021 | [8] -0.067 | [9] 0.03 | [10] -0.002 | [11] 0.002 | [12] -0.017 | [13] -0.002 | [14] 0.052 | [15] -0.023 | [17] 0.014 | [18] -0.012 | [19] -0.004 | [20] -0.072
active: [16] -0.215

DNAJB12 (UniProt Q9NXW2)
Sequence of UniProt Q9NXW2 (Q9NXW2 whole entry, looked up): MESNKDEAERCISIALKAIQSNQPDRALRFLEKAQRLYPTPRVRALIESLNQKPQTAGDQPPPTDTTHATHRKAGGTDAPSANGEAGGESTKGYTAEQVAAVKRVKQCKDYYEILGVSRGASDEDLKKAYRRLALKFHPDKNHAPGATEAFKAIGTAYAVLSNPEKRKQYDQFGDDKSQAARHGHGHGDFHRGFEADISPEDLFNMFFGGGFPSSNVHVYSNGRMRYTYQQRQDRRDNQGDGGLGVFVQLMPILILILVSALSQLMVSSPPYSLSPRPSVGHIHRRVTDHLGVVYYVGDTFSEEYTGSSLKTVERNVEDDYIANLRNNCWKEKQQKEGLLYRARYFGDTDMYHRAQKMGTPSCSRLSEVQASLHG
inactive: [1] -0.057 | [2] 0.007 | [3] -0.158 | [4] 0.041 | [5] -0.068 | [6] 0.015 | [7] -0.04 | [8] -0.039 | [9] 0.016 | [10] 0.01 | [11] -0.03 | [12] -0.018 | [13] -0.048 | [14] -0.029 | [15] 0.001 | [16] 0.027 | [17] 0.027 | [18] 0.079 | [19] -0.038 | [20] 0.002

DHRS7B (UniProt Q6IAN0)
inactive: [1] 0.001 | [2] 0.213 | [3] 0.114 | [4] 0.01 | [5] -0.066 | [6] 0.056 | [7] 0.047 | [8] -0.113 | [9] 0.008 | [10] -0.023 | [11] -0.099 | [12] 0.083 | [13] -0.012 | [14] 0.117 | [15] -0.014 | [16] 0.16 | [17] 0.01 | [18] -0.05 | [19] -0.113 | [20] 0.077

DIAPH1 (UniProt O60610)
Sequence of UniProt O60610 (O60610 whole entry, looked up): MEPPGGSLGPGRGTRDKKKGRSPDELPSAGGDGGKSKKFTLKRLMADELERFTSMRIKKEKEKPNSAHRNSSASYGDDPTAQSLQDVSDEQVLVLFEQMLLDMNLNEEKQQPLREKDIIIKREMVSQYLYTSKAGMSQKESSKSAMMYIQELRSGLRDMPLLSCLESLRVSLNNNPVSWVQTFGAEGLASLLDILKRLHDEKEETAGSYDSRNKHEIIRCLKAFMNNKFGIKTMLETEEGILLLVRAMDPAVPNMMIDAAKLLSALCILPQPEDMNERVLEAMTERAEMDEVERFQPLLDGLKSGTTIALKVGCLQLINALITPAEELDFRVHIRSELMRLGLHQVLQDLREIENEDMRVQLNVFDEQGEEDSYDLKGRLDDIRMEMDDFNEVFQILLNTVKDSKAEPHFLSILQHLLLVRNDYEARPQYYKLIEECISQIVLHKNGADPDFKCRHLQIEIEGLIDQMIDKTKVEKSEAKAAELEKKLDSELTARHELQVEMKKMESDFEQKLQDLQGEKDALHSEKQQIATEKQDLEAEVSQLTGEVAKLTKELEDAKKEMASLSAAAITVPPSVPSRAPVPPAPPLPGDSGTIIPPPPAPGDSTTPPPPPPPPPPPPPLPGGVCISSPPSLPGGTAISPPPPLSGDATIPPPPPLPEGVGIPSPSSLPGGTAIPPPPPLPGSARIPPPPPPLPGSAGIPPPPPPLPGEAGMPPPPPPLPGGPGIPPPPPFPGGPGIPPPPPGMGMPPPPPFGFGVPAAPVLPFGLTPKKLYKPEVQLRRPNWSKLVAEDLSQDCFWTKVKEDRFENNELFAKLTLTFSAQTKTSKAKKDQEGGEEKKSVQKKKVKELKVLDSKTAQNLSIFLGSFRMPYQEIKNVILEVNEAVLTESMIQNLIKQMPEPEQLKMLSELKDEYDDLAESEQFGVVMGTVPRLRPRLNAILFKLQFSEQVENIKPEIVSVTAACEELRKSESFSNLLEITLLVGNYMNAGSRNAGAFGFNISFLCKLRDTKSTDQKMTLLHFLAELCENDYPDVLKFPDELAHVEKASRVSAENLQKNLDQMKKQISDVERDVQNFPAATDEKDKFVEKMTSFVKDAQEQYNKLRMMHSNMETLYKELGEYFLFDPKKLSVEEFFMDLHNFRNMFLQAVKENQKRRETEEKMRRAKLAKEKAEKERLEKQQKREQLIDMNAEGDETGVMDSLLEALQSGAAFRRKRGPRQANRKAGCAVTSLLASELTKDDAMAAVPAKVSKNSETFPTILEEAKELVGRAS
inactive: [1] 0.088 | [2] 0.057 | [3] -0.011 | [4] -0.197 | [5] -0.055 | [6] 0.077 | [7] -0.083 | [8] -0.035 | [9] -0.077 | [10] 0.039 | [11] -0.156 | [12] -0.085 | [13] -0.067 | [14] -0.064 | [15] 0.024 | [16] 0.066 | [17] 0.056 | [18] 0.115 | [19] 0.178 | [20] -0.046
